± gives the standard deviation.

This assay has as its system MILI (PIWIL2) piRISC loaded with L1MC piRNA (26 nt). Description: pre-steady-state target cleavage rate (min^-1); guide: L1MC piRNA 5'p-UAACUAAAUACUAUGCAAGCUGUAGG; MIWI and MILI are mouse PIWI proteins and EfPiwi is from a freshwater sponge; tags in brackets are library labels; higher = faster piRNA-guided slicing of the target. Conditions: auxiliary factor: 500 nM mouse GTSF1. A digest of the protocol:
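Cleave-'n-Seq used a transcribed, DNA-blocked target RNA library at 0.1 nM and active affinity-purified piRISC with one synthetic guide at 1 nM, with or without 500 nM GTSF1 partner protein, in HEPES–potassium acetate buffer at 33 °C for 0–8 or 0–960 min. Uncleaved targets were sequenced and normalised to depth and to weakly complementary targets, and three trials were pooled with k3 capped at 0.0001 min^-1. The pre-steady-state cleavage rate was estimated by a burst-and-steady-state fit.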
Take UCCUGGUACAGCAUGCAUAGUAUUUAGAAA: the “pre-steady-state target cleavage rate” value amounted to 0.0581 ± 0.015.
Next, UCCUGGAUGUGCUUGCAUAGUAUUGAGUUA: 0.0612 ± 0.019; UCCUCCUACAGCUUGCAUAGUAAUUAGAUA: 0.179 ± 0.046.
Next, UCCUGGUACACCUUGCAUAGUAUUUAGAUA: 0.0475 ± 0.016; UCCUGGAUCAGCUUGCAUAGUAAUUAGAUA: 0.0994 ± 0.025.
Next, UCCUGGUACAGCUUGCAUAGUAAUUACAAA: 0.021 ± 0.0095.
For UCCUGGAACAGGUUCCAUAGUAUUUAGUUA, the “pre-steady-state target cleavage rate” value came out at 0.202 ± 0.066.
With UCCUGGAUCAGCUUGCACUAGUAUUUAGUUA the figure was 0.00868 ± 0.0048; with UCCUGGAACAGCUUGCAUAGUAAAUAGAAA, 0.0493 ± 0.016; with UCCUGGAACUCGUUGCAUAGUAUUUAGAAA, 0.136 ± 0.021.
UCCUGGAUGUCCUUGCAUAGUAUUUAGUCA: the “pre-steady-state target cleavage rate” value was 0.0898 ± 0.017.
Next, UCCUGCUACAGCUUCCAUAGUAUUUAGUUA: 0.0846 ± 0.028; UCCUCCUACAGCUUGCAUAGUAUUUGUUA: 0.203 ± 0.04.
UCCUGGUACAGCUUGCAUAGUAUUAAGAAA: the “pre-steady-state target cleavage rate” value came out at 0.0213 ± 0.0097.
With UCCUCGAUCAGCUUGCAUAGUAUUUAGAAA the figure was 0.115 ± 0.02; with UCCUGGAUCAGCUUGCAUAGUAUUAAGAAA, 0.0751 ± 0.02; with UCCUGGAUCUGCUUCCAUAGUAUUUAGUUA, 0.0239 ± 0.0067.
Next, UCCUGGUACAGCUUGCAUAGUAUUCAGUUA: 0.058 ± 0.017.
With UCCUCCUACAGCUUGCAUUGUAUUAAGUUA the figure was 0.132 ± 0.023.
On to UCCUGCUUGAGCUUGCAUAGUAUUUUCAAA, for which the “pre-steady-state target cleavage rate” value was found to be 0.0372 ± 0.013.
Next, UCCUGGUACAGCUUGCAUAGUAUUUAGGUA: 0.0562 ± 0.015.
Next, UCCUGCUACUGCUUCCAUAGUAUUUAGUUA: 0.0453 ± 0.014.
On to UCCUGCUACUGCUUGCAUAGUAUUUACAAA, for which the “pre-steady-state target cleavage rate” value was 0.0206 ± 0.0071.
Next, UCCUGCUACAGCUAGCAUAGUAUUUUGUUA: 0.244 ± 0.031.

Source of the values: the supplement of paper PMC10338343.
